{
  "source": "the supplement of paper PMC6331611",
  "note": "“And” between values parts separate entries of the source, which are not always exact repeats. Equal values may be shown once. ± gives the standard deviation of the averaged measurements. In all, about 1,600 compounds were measured (“normalized growth (OD600, IQM-normalized) in LPM”: median about 1, lowest 2% from about 0.014 on). What follows is part of a selection rich in the lowest values, with near analogues and random picks from the rest.",
  "data": [
    {"system": "Salmonella enterica serovar Typhimurium SL1344", "assay": "normalized growth (OD600, IQM-normalized) in LPM (fraction of plate interquartile mean); higher = more bacterial growth (less inhibition)", "conditions": "LPM pH 5.8; 10 µM; 16 h", "values": [
      {"smiles": "NC1CCN(c2c(F)cc3c(=O)c(C(=O)O)cn(C4CC4)c3c2Cl)C1", "note": "(stereo not drawn)", "normalized growth": "0.0132 ± 0.00024"},
      {"smiles": "CCn1nc(C(=O)O)c(=O)c2cc3c(cc21)OCO3", "normalized growth": "0.00789 ± 0.00035"},
      {"smiles": "CCC/C=C\\C=C/C(=O)N[C@@H](CC(N)=O)C(=O)NC(CC(N)=O)C(=O)N[C@@H](C(=O)N[C@H](CCCN)C(=O)N[C@@H](C(=O)N[C@@H](C(=O)N[C@@H](C(=O)N[C@H](C(=O)N[C@@H](Cc1ccccc1)C(=O)N[C@H](CCCN)C(=O)NC(C(=O)N[C@H](C(=O)NC(C(=O)NCC(=O)N[C@@H](CC(C)C)C(=O)N[C@H](C)C(=O)NC(C(=O)O)C1CCC(O)C(Cl)C1)C1CCC(O)CC1)[C@H](C)O)C1CCC(O)CC1)[C@H](C)O)C1CCC(O)CC1)C1CCC(O)CC1)[C@H](C)O)C1CCC(O)CC1", "note": "(stereo partly drawn) [RAMOPLANIN [A2 shown; 2mM]]", "normalized growth": "1.31 ± 0.07"},
      {"smiles": "C[N+]1(C)[C@@H]2CC[C@H]1C[C@@H](OC(=O)C(O)c1ccccc1)C2", "note": "(stereo partly drawn)", "normalized growth": "0.976 ± 0.081"},
      {"smiles": "CC(=O)OC/C=C(C)/C=C/C=C(C)/C=C/C1=C(C)CCCC1(C)C", "normalized growth": "0.905 ± 0.06"},
      {"smiles": "COc1c(C)c2c(c(O)c1C/C=C(\\C)CCC(=O)OCCN1CCOCC1)C(=O)OC2", "normalized growth": "1.01 ± 0.035"},
      {"smiles": "O=c1[nH]c(=O)n([C@H]2C[C@H](O)[C@@H](CO)O2)cc1I", "normalized growth": "1.05 ± 0.026"},
      {"smiles": "CCCCCCCCCCCCCCCC[N+](C)(C)C", "normalized growth": "0.982 ± 0.038"},
      {"smiles": "CN(C)[C@@H]1C(O)=C(C(=O)NCN2CCCC2)C(=O)[C@@]2(O)C(O)=C3C(=O)c4c(O)cccc4[C@@](C)(O)[C@H]3C[C@@H]12", "normalized growth": "0.854 ± 0.027"},
      {"smiles": "C1CCN2C[C@@H]3C[C@@H](CN4CCCC[C@@H]34)[C@H]2C1", "normalized growth": "1.13 ± 0.04"},
      {"smiles": "CC(C)c1nc(N(C)S(C)(=O)=O)nc(-c2ccc(F)cc2)c1/C=C/[C@@H](O)C[C@@H](O)CC(=O)O", "normalized growth": "1.03 ± 0.097"},
      {"smiles": "N[C@@H](Cc1cc(I)c(Oc2cc(I)c(O)c(I)c2)c(I)c1)C(=O)O", "normalized growth": "1.03 ± 0.039"},
      {"smiles": "CN(C)[C@@H]1C(O)=C(C(N)=O)C(=O)[C@@]2(O)C(O)=C3C(=O)c4c(O)cccc4[C@@](C)(O)[C@H]3C[C@@H]12", "normalized growth": "0.0127 ± 0.00026"},
      {"smiles": "C#CC1(O)CC[C@H]2[C@@H]3CCC4=CC(=O)CC[C@@H]4[C@H]3CC[C@@]21CC", "note": "(stereo partly drawn)", "normalized growth": "0.941 ± 0.024"},
      {"smiles": "CC(=O)OCC(=O)[C@@]1(O)CC[C@H]2[C@@H]3CCC4=CC(=O)CC[C@]4(C)[C@@]3(F)[C@@H](O)C[C@@]21C", "normalized growth": "1.09 ± 0.11"},
      {"smiles": "CCC(C)(C)C(=O)O[C@H]1C[C@@H](C)C=C2C=C[C@H](C)[C@H](CC[C@@H]3C[C@@H](O)CC(=O)O3)[C@H]21", "normalized growth": "0.777 ± 0.071"},
      {"smiles": "CC1(C)O[C@@H]2C[C@H]3[C@@H]4C[C@H](F)C5=CC(=O)C=C[C@]5(C)[C@H]4[C@@H](O)C[C@]3(C)[C@]2(C(=O)CO)O1", "normalized growth": "0.921 ± 0.042"},
      {"smiles": "CC1COc2c(N3CCN(C)CC3)c(F)cc3c(=O)c(C(=O)O)cn1c23", "note": "(stereo not drawn)", "normalized growth": "0.0109 ± 0.00084"},
      {"smiles": "CC(=O)Oc1cccc(C(=O)O)c1OC(C)=O", "normalized growth": "0.912 ± 0.079"},
      {"smiles": "CN(C)CCN(Cc1ccccc1)c1ccccn1", "normalized growth": "0.906 ± 0.035"},
      {"smiles": "CO[C@@]1(NC(=O)C2SC(=C(C(N)=O)C(=O)O)S2)C(=O)N2C(C(=O)O)=C(CSc3nnnn3C)CS[C@@H]21", "note": "(stereo partly drawn)", "normalized growth": "0.00904 ± 0.00015"},
      {"smiles": "C[C@@H]1CN(c2c(F)c(N)c3c(=O)c(C(=O)O)cn(C4CC4)c3c2F)C[C@H](C)N1", "normalized growth": "0.0193 ± 0.0046"},
      {"smiles": "CC(=O)N(c1onc(C)c1C)S(=O)(=O)c1ccc(N)cc1", "normalized growth": "1.08 ± 0.046"},
      {"smiles": "CN1CCCN=C1COC(=O)C(O)(c1ccccc1)C1CCCCC1", "note": "(stereo not drawn)", "normalized growth": "1.23 ± 0.026"},
      {"smiles": "C=COCC(F)(F)F", "normalized growth": "0.991 ± 0.044"},
      {"smiles": "Cc1c(Nc2ncccc2C(=O)O)cccc1C(F)(F)F", "normalized growth": "1.04 ± 0.041"},
      {"smiles": "CCc1cn([C@H]2C[C@H](O)[C@@H](CO)O2)c(=O)[nH]c1=O", "normalized growth": "0.664 ± 0.046"},
      {"smiles": "CC(O)(CC(=O)O)CC(=O)O", "normalized growth": "0.921 ± 0.018"},
      {"smiles": "CCN(CC)C(=O)c1cccnc1", "normalized growth": "1.14 ± 0.095"},
      {"smiles": "CO[C@@]1(NC(=O)CSCC#N)C(=O)N2C(C(=O)O)=C(CSc3nnnn3C)CS[C@@H]21", "normalized growth": "0.957 ± 0.052"},
      {"smiles": "OC[C@@H](O)[C@@H](O[C@@H]1O[C@H](CO)[C@H](O)[C@H](O)[C@H]1O)[C@H](O)[C@@H](O)CO", "normalized growth": "0.98 and 0.904"},
      {"smiles": "Cc1c(OCC(F)(F)F)ccnc1C[S@@+]([O-])c1nc2ccccc2[nH]1", "normalized growth": "0.967 ± 0.085"},
      {"smiles": "C[C@@H]1CN(c2c(F)c(F)c3c(=O)c(C(=O)O)cn(C4CC4)c3c2F)C[C@H](C)N1", "normalized growth": "0.0487 ± 0.0099"},
      {"smiles": "O=C(COc1ccc(Cl)cc1)N1CCN(Cc2ccc3c(c2)OCO3)CC1", "normalized growth": "0.928 ± 0.019"},
      {"smiles": "CC(=O)N(CC(O)CO)c1c(I)c(C(=O)NCCO)c(I)c(C(=O)NCC(O)CO)c1I", "note": "(stereo not drawn)", "normalized growth": "1.05 ± 0.036"},
      {"smiles": "CC1(C)S[C@@H]2[C@H](NC(=O)[C@H](C(=O)O)c3ccsc3)C(=O)N2[C@H]1C(=O)O", "normalized growth": "1.01 ± 0.022"},
      {"smiles": "CC(NCCC(c1ccccc1)c1ccccc1)c1ccccc1", "note": "(stereo not drawn)", "normalized growth": "0.976 ± 0.038"},
      {"smiles": "CN(C)c1ccc(O)c2c1C[C@H]1C[C@H]3[C@H](N(C)C)C(O)=C(C(N)=O)C(=O)[C@@]3(O)C(O)=C1C2=O", "normalized growth": "0.0111 ± 0.00049"}
    ]}
  ]
}
